AmpC no deterg: blocks E. coli AmpC beta-lactamase in detergent-free assay | P00811 | AmpC nitrocefin hydrolysis, absorbance 480 nm, 0.0001% Triton | Potency, µM (doses to about 57.1 µM), for inactives: top-dose activity change, negative = inhibition, usual class: inhibitors | hit rate 0.52% among 330,000 | AID 485341;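 further: potency means the concentration at half of the fitted maximal effect; plate controls were no compound for no effect and no enzyme for full effect; nearly all actives have a fitted effect of over 20% in size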
Target sequence (P00811 whole entry, looked up): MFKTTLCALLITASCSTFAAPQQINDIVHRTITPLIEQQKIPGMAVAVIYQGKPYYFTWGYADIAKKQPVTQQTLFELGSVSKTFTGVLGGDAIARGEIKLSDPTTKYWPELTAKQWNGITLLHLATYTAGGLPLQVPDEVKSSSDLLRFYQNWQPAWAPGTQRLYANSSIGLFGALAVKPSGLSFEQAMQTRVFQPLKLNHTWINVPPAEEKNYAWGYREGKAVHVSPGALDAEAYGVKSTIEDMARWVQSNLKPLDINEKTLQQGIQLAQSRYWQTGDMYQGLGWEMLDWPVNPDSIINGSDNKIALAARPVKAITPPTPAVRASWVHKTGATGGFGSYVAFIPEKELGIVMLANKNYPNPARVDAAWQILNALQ
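20 mM phosphate pH 7.0 + 0.01% (detergent screen) or 0.0001% Triton X-100; 5.3 nM AmpC reagent; cpd preinc 15 min RT; nitrocefin (800 uM stock) to start; A480 q20 s × 4 min; Activity was normalised to no-enzyme and no-compound control wells.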
Shiga toxin inh: blocks Shiga toxin action in Vero cells | Vero cells, Shiga toxin protein synthesis inhibition reporter | inhibition, % at 38.7 µM | hit rate 9.2% among 290,000 | AID 2315; in the data active means inhibition mostly above about 28%, no sharp cut-off; inactive means mostly below about 43%; further: 0% is about no effect
CHX counter: counter-screen hit for Shiga toxin inhibitors, cycloheximide; cell reporter, cycloheximide protein synthesis inhibition counterscreen; max response, %; hit rate 12% among 300,000; AID 2314; in the data active means max response mostly above about 13%, no sharp cut-off; inactive means mostly below about 14%; further: read at 38.3 µM for the half of the compounds with a filed dose; 0% is about no effect
NS1 inh: influenza NS1 inhibition; hit rate 0.4% among 270,000; Potency, µM (series often up to 46.1 µM), for inactives: top-dose activity, positive = more growth; calls by dose curve; further: potency means the concentration at half of the fitted maximal effect; actives are rising curves; nearly all actives have a fitted effect of over 50% in size
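Compounds were scored for reversing the slow growth caused by influenza A NS1 in S. cerevisiae, measured by optical density at 600 nm. Assay medium contained 2% galactose at pH 6.0; NS1-free yeast of the same strain were the positive control.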
AmpC inh detg: inhibitors of E. coli AmpC beta-lactamase with detergent; hit rate 0.041% among 370,000; Potency, µM (highest dose often 114 µM), for inactives: at the top dose activity change, negative = inhibition, usual class: inhibitors; AmpC hydrolysis of nitrocefin, absorbance 480 nm, 0.01% Triton; P00811;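 further: potency means the concentration at half of the fitted maximal effect; 0% = no-compound wells and -100% = no-enzyme wells; nearly all actives have a fitted effect of over 25% in size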
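20 mM phosphate pH 7.0 + 0.01% (detergent screen) or 0.0001% Triton X-100; 5.3 nM AmpC reagent; cpd preinc 15 min RT; nitrocefin (800 uM stock) to start; A480 q20 s × 4 min; Activity was normalised to no-enzyme and no-compound control wells.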
Numbers without * were called inactive; u = inconclusive; x = no result shown; [ ] = dose if it differs, or a comment. The sample as a whole holds a higher share of hits than the screen did. Unless noted, the call rests on the fitted dose curve; in most records, active means well fitted curve in the direction sought with a large enough effect; inconclusive means small, poorly fitted or top-dose-only effect, or another doubt; inactive means no such curve, though single readings can be large; an effect the other way counts as inactive or inconclusive.

SMILES	AmpC no deterg	Shiga toxin inh	CHX counter	NS1 inh	AmpC inh detg
CCn1cc(Br)c(C(=O)Nc2ccc(F)c(Cl)c2)n1	-14%	73*	54*	-53%	-8%
COc1ccc(/C=N/Nc2ccc(C(=O)O)cc2)cc1Br	-43%	0	9	x	4%
Cc1ccc(C2C(C(=O)c3cc4ccccc4o3)=C(O)C(=O)N2CCN2CCOCC2)o1 (stereo not given)	u	54*	24*	6%	2%
Nc1c(Br)cc2oc(-c3ccccc3)nc2c1Br	-30%	33	18*	5%	1%
c1ccc(OCCOc2ccccc2-c2nnco2)cc1	-6%	136*	15*	-23%	u
c1ccc(-c2nnc(CSc3nnc(-c4cccs4)o3)o2)cc1	-6%	-1	2	-46%	u
CCOc1ccccc1CN1CCN(S(=O)(=O)c2ccccc2)CC1	x	x	x	x	4%
Oc1ccc(N=Nc2n[nH]c(-c3ccc(Cl)cc3)n2)cc1	-9%	82*	23*	-15%	u
COc1cc2ccccc2cc1C(=O)Nc1ccc(Cl)c(-c2nc3ccccc3o2)c1	x	x	x	x	-2%
Cc1cccc(C(=O)n2c(=S)nc3cc(C)ccn32)c1	-18%	126*	46*	0%	0%
c1ccc(NCCCNc2ccccc2)cc1	-14%	16	11*	17%	-7%
O=C(NCCc1ccccc1)c1c(F)cccc1F	-7%	99*	39*	3%	8%
CNC(=O)/C(C#N)=C/c1ccc(-c2ccc(OC)cc2[N+](=O)[O-])o1	-9%	27*	56*	12%	1%
CC[C@H](C)[C@H](NC(=O)[C@H](Cc1ccc(O)cc1)NC(=O)[C@@H](NC(=O)[C@H](CCCN=C(N)N)NC(=O)[C@@H](N)CC(=O)O)C(C)C)C(=O)N[C@@H](Cc1cnc[nH]1)C(=O)N1CCC[C@H]1C(=O)O	x	-3	-2	x	x
O=C(Nc1ccc2nsnc2c1)NC1CCCCC1	-34%	72	50*	-7%	6%
CCCSc1ncnc2c1oc1ccccc12	-15%	27	25*	-40%	-18%
Cc1ccc(/C=N/n2c(-c3cccs3)n[nH]c2=S)cc1	-36%	-18	-2	-34%	-9%
O=C(COc1ccc2ccccc2c1)Nc1nnc(-c2ccco2)s1	-25%	4	-1	5%	u
CN(CC(=O)Nc1ccccc1Br)C(=O)CN1CCN(c2ccccc2Cl)CC1	132%	x	x	x	5%
O=C(NCc1csc(-c2ccccc2)n1)c1cc(F)cc2c1OCOC2	-15%	83*	45*	-10%	-3%
CCOc1ccccc1NC(=O)CC1Nc2ccccc2NC1=O (stereo not given)	-29%	13	5	u	9%
Nc1ccc(-c2nc3c(Cl)c(N)ccc3[nH]2)cc1	-17%	78*	15	-2%	-5%
O=C(CSc1ncn[nH]1)c1cccc([N+](=O)[O-])c1	-48%	18	5	8%	-8%
Cc1ccc(OCC(=O)Nc2ccc(-c3nc4ccc(C)cc4o3)cc2)cc1	x	80*	34*	x	-4%
CCN1C/C(=C/c2cccs2)c2nc3ccccc3c(C(=O)O)c2C1	-1%	-6	1	2%	u
SMILES	AmpC no deterg	Shiga toxin inh	CHX counter	NS1 inh	AmpC inh detg
O=C(c1cc(COc2ccc(F)cc2Cl)on1)N1CCCCC1c1cccnc1 (stereo not given)	64%	38*	25*	-16%	-5%
COc1ccc(N2CCN(c3nccs3)CC2)cc1	1%	72*	37*	-18%	1%
COc1ccc(NC(=O)CSCc2cc(=O)n3cc(C)sc3n2)cc1	-3%	-2	10	3%	-7%
O=C(Cc1ccc(F)cc1)NCCS(=O)(=O)N1CCN(c2cccc(Cl)c2)CC1	11%	x	x	x	-13%
COc1ccc2[nH]cc(CCNC(=O)C3CCCO3)c2c1 (stereo not given)	-5%	5	6	-3%	7%
Cc1ccc(Sc2cc(Cl)nc(N)n2)cc1	-7%	37	-2	-2%	-3%
COc1cccc(-c2nnc(Nc3nc4c(F)cccc4s3)o2)c1	-30%	82*	38	-14%	-11%
Clc1c(-c2ccccc2)nc2ccccn12	-14%	37	21*	-31%	-14%
Cc1c(C(=O)N2CCCCC2)sc(NC(=O)C2CC2)c1C#N	-18%	2	3	1%	u
O=C(NCCCO)c1ccc(CSc2nc3ccccc3[nH]2)cc1	-18%	31	11*	1%	5%

Compound activity (PubChem BioAssay)
